Shown is part of a subset that was picked to be rich in hits.
VCAM1 pot: potentiators of TNFa-induced VCAM1 expression, primary screen, imaging, HUVEC, TNFa stimulus, immunofluorescence | HUVEC TNFa-stimulated VCAM-1 immunofluorescence, high-content imaging; scaled per plate to unstimulated/TNFa-only wells | activation, % at 2 µM | 93,000 tested, 0.19% active | AID 808, 2007;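 active = activation above the screen mean plus 3 SD, with well images confirming the hit on visual review, cut at about 28% in these data, passing the limit was not always enough; inconclusive = activation above that limit but images do not confirm it; inactive = activation not above that limit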;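 also: signal is the number of cytoplasmic VCAM-1 stained grains per positive cell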
VCAM1 pot conf: potentiators of TNFa-induced VCAM1 expression, confirmation, imaging, HUVEC, triplicate retest; shares compounds with VCAM1 pot; HUVEC TNFa-stimulated VCAM-1 immunofluorescence imaging; 230 tested, under 10 active; activation, % at 2 µM;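 active = activation above 30% in triplicate retests at 2 µM, then confirmed by visual review of the well images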;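 also: scaled per plate between unstimulated and TNFa-stimulated DMSO control wells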
* = called active by the depositor.

`O=C(CSc1nc2ccccc2[nH]1)Nc1ccccc1N1CCOCC1` gave VCAM1 pot 48* and VCAM1 pot conf -6.
For COc1cccc(CNC(=O)C2CCCN(c3nn4c(=O)cc(C)nc4s3)C2)c1OC (stereo unspecified) the results were VCAM1 pot 2.
For CC(=O)Oc1oc(-c2ccccc2)nc1/C=N/c1ccccn1 the results were VCAM1 pot 89* and VCAM1 pot conf -4.
For Cc1cc(C)cc(NC(=O)CN2CCc3ccccc3C2)c1 the results were VCAM1 pot -1.
`CC(C)NC1CS(=O)(=O)CC1O` (stereo unspecified) gave VCAM1 pot -100.
Screening COC(=O)c1cnn(C(=O)c2cc(OC)ccc2Br)c1N returned VCAM1 pot 1.
For C/C(=N\NC(=O)Cc1cccn1C)c1ccc2ccccc2c1 the results were VCAM1 pot inconclusive and VCAM1 pot conf -4.
`CC(C)(C)NC(=O)Cn1c(SCC(N)=O)nc2ccccc21` gave VCAM1 pot -1.
`CS(=O)(=O)N(Cc1ccco1)CC(O)Cn1cc(C=O)c2ccccc21` (stereo unspecified) gave VCAM1 pot -10.
For CN(C)N=Nc1ccc(S(=O)(=O)N2CCSC2C(=O)O)cc1 (stereo unspecified) the results were VCAM1 pot -12.
Screening CC(C)C(OC(=O)c1ccco1)C(=O)NCc1ccccc1 (stereo unspecified) returned VCAM1 pot -18.
For COC(=O)c1c(NC(=O)Cc2ccccc2)sc(C)c1C the results were VCAM1 pot 0.
O=C(O)c1cn(-c2ccccc2)nc1-c1ccncc1 was read as VCAM1 pot 5.
`O=C(CN1CCN(CCO)CC1)Nc1ccccc1` gave VCAM1 pot 10.
Screening CCc1nc(C)cn1S(=O)(=O)c1cc(C)c(OC)c(C)c1C returned VCAM1 pot -8.
Cc1cc(N2C(=O)C(=O)/C(=C(/O)c3ccc(F)cc3)C2c2ccc(F)cc2)no1 (stereo unspecified) was read as VCAM1 pot 6.
For CCCNc1nc(Nc2ccc(C)cc2)nc(N2CCCC2)n1 the results were VCAM1 pot -16.
Screening COC(=O)C(C)Sc1nc(-c2ccc(OC)cc2)nc2c1c(=O)n(C)c(=O)n2C (stereo unspecified) returned VCAM1 pot 32.
For COCCSc1ccccc1C(=O)NCC1CCCO1 (stereo unspecified) the results were VCAM1 pot inconclusive and VCAM1 pot conf -17.
For Cc1c(NC(=O)N(C)C)c(=O)n(-c2ccccc2)n1C the results were VCAM1 pot 1.
`CC1CN(C(NC(=O)C(C)(C)C)C(Cl)(Cl)Cl)CC(C)O1` (stereo unspecified) gave VCAM1 pot 2.
For COc1ccc(N2C(=O)CC(N3CCN(S(=O)(=O)c4c(F)cccc4F)CC3)C2=O)cc1OC (stereo unspecified) the results were VCAM1 pot 57* and VCAM1 pot conf -15.
Screening CC1(CC(=O)O)C(=O)N=C2C=CC=CN21 (stereo unspecified) returned VCAM1 pot 8.
Screening Nc1ccccc1NC(=O)c1ccccc1 returned VCAM1 pot -2.
Screening O=C(CCNS(=O)(=O)c1ccc(Cl)cc1)N1CCC2(O)CCCCC2C1 (stereo unspecified) returned VCAM1 pot -3.
Screening CCOC(=O)N1CCC(NC(=O)c2ccc(OC)c(CN3CC(=O)N4CCCC4C3=O)c2)CC1 (stereo unspecified) returned VCAM1 pot -22.
Screening CCN(C(=O)c1cc2cccc(OC)c2oc1=O)C1CCCCC1 returned VCAM1 pot 8.
CC1=CC(C)(C(Cl)Cl)C(C)=CC1=O (stereo unspecified) was read as VCAM1 pot -12.
Screening OC(CN1C2=NCCN2c2ccccc21)c1ccc2c(c1)OCO2 (stereo unspecified) returned VCAM1 pot -6.
Screening CCOC(=O)c1cnn(-c2nc(-c3ccc(C)cc3)cs2)c1C(F)(F)F returned VCAM1 pot -96.
O=c1cc(C(Cl)(Cl)Cl)oc2c1ccc1ccccc12 was read as VCAM1 pot -80.
Screening O=C(CC12CC3CC(CC(C3)C1)C2)NCC(=O)N1CCc2ccccc2C1 returned VCAM1 pot 1.
For COC(=O)c1ccc(C)c(NC(=O)C2COc3ccccc3O2)c1 (stereo unspecified) the results were VCAM1 pot -7.
`CCOC(=O)CNC(=O)CSc1nc2sc(C)c(C)c2c(=O)n1C` gave VCAM1 pot -4.
For CCOc1ccc(-c2nnn(CC(=O)c3ccc4c(c3)OCCO4)n2)cc1 the results were VCAM1 pot 84* and VCAM1 pot conf -20.
Screening CCNc1nc(NCC)nc(N2CC(=O)N(CC(=O)OCC)C2=N)n1 returned VCAM1 pot -17.
Cc1ccc(OCC(=O)NCc2ccco2)cc1C was read as VCAM1 pot -16.
Screening c1ccc2cc(OCc3nc4ccccc4[nH]3)ccc2c1 returned VCAM1 pot 66* and VCAM1 pot conf -4.
`COc1ccc(Br)cc1-c1noc(-c2ccccc2)n1` gave VCAM1 pot 2.
`COCCn1c(SCC(=O)Nc2ccc(Cl)cn2)nc2ccccc21` gave VCAM1 pot -7.
COc1ccc2oc(=O)c(C(C)=O)cc2c1 was read as VCAM1 pot 2.
CCc1nc(SCC(=O)N2c3ccccc3CC2C)c2c(C)c(C)sc2n1 (stereo unspecified) was read as VCAM1 pot 0.
Screening O=C(NNC(=O)c1cc(-c2ccc(Cl)cc2Cl)nc2ccccc12)Nc1ccccc1 returned VCAM1 pot 3.
Nc1sccc1C(=O)c1ccccc1 was read as VCAM1 pot 66* and VCAM1 pot conf -8.
Cn1c(SCC(=O)NCc2ccc(F)cc2)nc2ccccc21 was read as VCAM1 pot 50* and VCAM1 pot conf -2.
`CCOc1cccc(C(=O)Nc2ccc3oc(Cc4ccc(Cl)cc4)nc3c2)c1` gave VCAM1 pot -24.
`COc1ccc(S(=O)(=O)N2CCN(Cc3cccc(Cl)c3)CC2)cc1` gave VCAM1 pot inconclusive and VCAM1 pot conf -17.
For COCCNC(=O)CSc1nc2ccccc2c(=O)n1CCCC(=O)NCc1ccccc1 the results were VCAM1 pot 4.
COc1ccc(CS(=O)(=O)/C(Cl)=C(/Cl)C(=O)Nc2ccc(OC)nc2)cc1 was read as VCAM1 pot -42.
`O=C(Nc1cccc2ccccc12)N1CCc2ccccc2C1` gave VCAM1 pot -3.
For COc1ccc(-n2ccnc2SCC(=O)Nc2ccccc2)cc1 the results were VCAM1 pot 81* and VCAM1 pot conf -12.
`O=C(O)CSc1nnc(Cn2cnc3ccccc32)n1CCc1ccccc1` gave VCAM1 pot -1.
COc1cc(/C=C(/C#N)C(=O)NCCc2c[nH]c3ccccc23)ccc1OCc1ccccc1F was read as VCAM1 pot -37.
`O=C(Nc1ccc(-c2nc3cc(Cl)ccc3o2)cc1)C1CCCO1` (stereo unspecified) gave VCAM1 pot 34.
`COc1ccc(NC(=O)CSc2nccc(C)n2)cc1` gave VCAM1 pot 32.
`O=C(c1cnn2c1NC(c1ccco1)CC2C(F)(F)F)N1CCN(c2cccc(Cl)c2)CC1` (stereo unspecified) gave VCAM1 pot -5.
COCCNC(=O)CC(c1ccccc1)c1ccccc1 was read as VCAM1 pot 11.
`CC(C)[C@H](NC(=O)OC(C)(C)C)c1nnc(SCc2cccc(F)c2)o1` gave VCAM1 pot 2.
For O=C(CCSc1nnc(-c2ccco2)o1)Nc1ccccc1 the results were VCAM1 pot 44* and VCAM1 pot conf -16.
`CCOc1ccccc1C1CC(c2ccc(F)cc2)Nc2nc(N)nn21` (stereo unspecified) gave VCAM1 pot -10.

Compound activity from PubChem.
